Chronic BCR inh: chronic active BCR signaling inhibition | ABC-DLBCL IkBa-CBG/CBR reporter, luminescence ratio, 4 h | actives 0.05% (n = 340,000) | AID 493014 | Potency, µM (series often up to 46.1 µM), inactives show at the highest dose activity change, negative = inhibition, usual class: inhibitors; active = well fitted inhibition curve with a large enough effect in the signal ratio, with a control signal flat, not every such curve was filed as active; inconclusive = small, poorly fitted or top-dose-only effect, or effect the other way, or a change in a side signal; the % refers to the signal ratio;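 also: potency is read from the fitted curve at half-maximal effect; plate controls were basal doxycycline-induced cells for no effect and cells given 10 µM MG132 for full effect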
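Compounds up to 46 uM were incubated four hours with TMD8 cells whose green CBG68 luciferase is fused to IkappaBalpha; red CBR luminescence normalised the signal, and concentration-effect curves were fitted to fusion, red and ratio data.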
IL-1B inflam inh: inhibitors of inflammasome signaling (IL-1 beta secretion); THP-1 LPS/ATP IL-1B secretion, AlphaLISA, 16 h; active compounds read low; activity change, % at 57.5 µM; actives 4.7% (n = 360,000); AID 743279; in the data active = activity change below about -50%; inconclusive = mostly about -30% to -49%; also: % is scaled to controls: 0 for no effect and ±100 for the full control effect
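THP-1 cells pretreated 1 hr with compounds (up to 57.5 uM final), then stimulated with LPS (250 ng/mL final) plus ATP (1.25 mM final); secreted IL-1B measured by AlphaLISA after 16 hr, decreased signal indicating inhibition.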
DT40 TDP1 no CPT: qHTS for Inhibitors of human tyrosyl-DNA phosphodiesterase 1 (TDP1): qHTS in cells in absence of CPT; DT40 Tdp1-/- hTDP1 cells, no CPT, ATP luminescence, 48 h; Potency, µM (series often up to 46.2 µM), for inactives: top-dose activity change, negative = growth inhibition, most hits filed as inhibitors; actives 15% (n = 420,000); AID 686978, 2013; also: potency is read from the fitted curve at half-maximal effect; % is scaled to controls: 0 for no effect and ±100 for the full control effect; nearly all actives have a fitted effect of over 55% in size
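A cellular qHTS used chicken DT40 cells lacking endogenous Tdp1 but carrying stably transfected human TDP1. Compounds were applied without camptothecin, and cell growth kinetics were judged by ATP-dependent luminescence after ≥48 hr.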
MCF10A rerep: inducers of DNA re-replication in MCF 10A breast cells; MCF 10A DNA re-replication, Hoechst nuclear intensity, 48 h; Potency, µM (doses to about 46.1 µM), for inactives: at the top dose activity, positive = re-replication, hits mostly activators; actives 2.9% (n = 350,000); also: potency is read from the fitted curve at half-maximal effect; % of control where 0% means no effect; nearly all actives have a fitted effect of over 50% in size
SW480 rereplic: DNA re-replication induction in SW480 cells; actives 1.8% (n = 340,000); SW480 DNA re-replication, Hoechst DNA content imaging, 48 h; Potency, µM (titrated, usually from 46.1 µM), for inactives: top-dose re-replication activation, usual class: activators; AID 624297; also: potency is read from the fitted curve at half-maximal effect; % of control where 0% means no effect; nearly all actives have a fitted effect of over 55% in size
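Compounds, transferred as 23 nL by pin tool, were incubated with cells for 48 hr; DNA content per nucleus was then quantified by Hoechst staining and fluorescence plate imaging.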
DT40 TDP1 CPT: growth inhibition of DT40 Tdp1-/-;hTDP1 cells with camptothecin (screen for TDP1 inhibitors); chicken DT40 Tdp1-/-;hTDP1 cells + 20 nM CPT, ATP luminescence, 48 h; Potency, µM (titrated, usually from 46.2 µM), for the others: at the highest dose activity change, negative = growth inhibition, most hits filed as inhibitors; actives 12% (n = 420,000); AID 686979; also: potency is read from the fitted curve at half-maximal effect; % is scaled to controls: 0 for no effect and ±100 for the full control effect; nearly all actives have a fitted effect of over 55% in size
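Chicken DT40 Tdp1-/- cells complemented with human TDP1, 400 cells/well, exposed to compounds plus 20 nM camptothecin for at least 48 h at 37 C; viability read as ATP content by CellTiter-Glo luminescence.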
Active calls of the source: *; i = inactive; ? = inconclusive; . = no result shown; [ ] = another dose, or the depositor's remark. Sampled rows, rich in hits. Any-hit rate of the full collection: about 19%. Unless noted, calls follow the shape of the dose curve; as a rule, active = well fitted curve in the direction sought with a large enough effect; inconclusive = small, poorly fitted or top-dose-only effect, or another doubt; inactive = no such curve, though single readings can be large; an effect the other way counts as inactive or inconclusive.

SMILES	Chronic BCR inh	IL-1B inflam inh	DT40 TDP1 no CPT	MCF10A rerep	SW480 rereplic	DT40 TDP1 CPT
O=C1/C(=C\c2ccc(O)c(O)c2)N=C2CCCCCN12	?	37.6	?	-18.8%	?	23.1µM*
O=C(NC1CCN(Cc2ccccc2)CC1)c1ccc(Cn2c(=S)[nH]c3ccc(N4CCOCC4)cc3c2=O)cc1	?	-14.1	?	?	?	?
CCc1ccc(OC(C)C(=O)N2CCC(c3nc4ccccc4s3)CC2)cc1 (centres undefined)	.	.	16.4µM*	.	.	18.4µM*
CC(=O)Nc1cccc(-c2ccnc3c2CC(C)(C(=O)Nc2cccc(OC(F)(F)F)c2)O3)c1 (centres undefined)	.	13.4	?	.	.	?
COc1ccc(-c2cn3cccnc3n2)cc1NC(=O)COc1ccccc1	.	.	13µM*	.	.	20.6µM*
COc1c(Cl)cc(Cl)cc1C(=O)Nc1ccc(NC(=O)c2cccs2)cc1	?	-19.7	16.4µM*	1.2%	8.9%	?
Cc1cccc(CN(C)C[C@H]2OCc3cnnn3CCCC(=O)N([C@H](C)CO)C[C@@H]2C)c1	.	15.8	-22.9%	.	.	-17.6%
CCO[C@@H]1OC(C(=O)N2CCN(Cc3ccccc3)CC2)=C[C@H](C)[C@H]1CCCO	-0.1%	-4.7	-11.9%	-0.6%	4.7%	-7.9%
CC1=C(C(=O)Nc2ccccc2)C(c2ccncc2)C(C#N)=C(SCC(=O)NC2CC2)N1 (centres undefined)	1.8%	15.4	-14.8%	-6.2%	-2.6%	-15.4%
O=C1[C@H]2[C@@H](c3ccccc3)N[C@]3(CCCN(Cc4ccc(Br)cc4)C3=O)[C@H]2C(=O)N1Cc1ccccc1	.	-20.0	23.1µM*	.	.	?
CN(C)Cc1ccccc1-c1nccc(N(C)Cc2ccco2)n1	.	.	?	.	.	20.6µM*
CC1CC(C)CN(C(=O)C(C)N2CCN(S(=O)(=O)c3ccc(Br)s3)CC2)C1 (centres undefined)	-5.3%	-58.9*	?	?	1.2%	?
O=C(/C=C/c1cccs1)c1cc(Cl)ccc1O	-3.3%	-21.0	?	-10.1%	i[1.84 µM]	16.4µM*
CCOC(=O)C1CCCN(C(=S)Nc2ccc(F)cc2)C1 (centres undefined)	0.2%	-4.1	-22.6%	-50.8%	-26.7%	-25.2%
COc1ccc(Nc2cc(C(=O)NC3CCCC3)c3ccccc3n2)c(OC)c1	4.3%	33.8	?	2.9%	?	?
CCOC(=O)C1(Cc2ccc(OC)cc2)CCN(C(=O)c2sc(C)nc2C)CC1	-1.9%	24.7	23.1µM*	-4.2%	1.7%	25.9µM*
N#Cc1sc(C(N)=O)c(-c2ccccc2)c1-c1ccccc1	8.8%	1.5	-26.6%	7.5%	-5.4%	-27.6%
Cc1ccccc1OCCCCn1c(CCNC(=O)C(C)(C)C)nc2ccccc21	.	.	8.2µM*	.	.	13µM*
CN(C)C(=O)CSc1nnc(-c2cccnc2)n1-c1ccccc1	1.1%	10.3	-3.8%	1.8%	-5.5%	0.1%
CCCCCCCCSc1nnc(/N=C/N(C)C)s1	0.1%	16.0	-3.6%	16.6%	?	20.7%
CCCN1CCc2c(sc(NC(=O)c3ccc(S(=O)(=O)N(C)c4ccccc4)cc3)c2C(=O)NC)C1	-3.0%	-60.0*	?	?	?	?
CCc1nn(-c2ccccc2)c2nc(-c3ccccc3OC)c3cc(OC)c(OC)cc3c12	.	.	16.4µM*	.	.	18.4µM*
CC(CC(=O)c1ccccc1)=NCC(O)CN=C(C)CC(=O)c1ccccc1 (centres undefined)	.	-21.8	?	.	.	?
COc1ccc(OC)c(NC(=O)CSC2=Nc3ccccc3C3=NC(CC(=O)NCc4ccco4)C(=O)N23)c1 (centres undefined)	-21.5%	.	?	.	.	?
COc1ccc(CNc2ncncc2-c2ccc3c(c2)OCO3)c(OC)c1	.	.	?	.	.	-29.7%
SMILES	Chronic BCR inh	IL-1B inflam inh	DT40 TDP1 no CPT	MCF10A rerep	SW480 rereplic	DT40 TDP1 CPT
CCOC(=O)c1nnc(-c2cccs2)nc1Oc1ccccc1C(=O)OC	?	25.7	-27.9%	?	0.5%	-23.2%
CCCC1SCC(C)(C)NC1=O (centres undefined)	.	15.6	-17.6%	-2.5%	-3.5%	2.1%
CN(C)CCCNC(=O)c1cc2sc3ccccc3c2s1	?	-118.0*	?	7.31µM*	?	?
Cc1sc2ncnc(N3CCC(C(=O)NNC(=O)c4ccccc4Cl)CC3)c2c1C	?	-14.0	20.6µM*	?	0.0%	14.6µM*
CN(C)S(=O)(=O)c1ccc(C(=O)Nc2ccn(C)n2)cc1	13.3%	-6.4	2.9%	-15.3%	4.9%	9.9%
COc1ccc(OC)c(-c2ccc(O)c(CN3CCc4c([nH]c5ccccc45)C3)c2)c1	.	.	?	.	.	-4.9%[9.04 µM]
Cc1ccc(NC2=NC3(CCCCC3)N=C(N)N2)c(C)c1	?	?	?	14.7%	5.1%	23.1µM*
O=C(Nc1ccc(F)cc1)N1CCN(c2ccc3nnc(-c4ccc(F)cc4)n3n2)CC1	?	-20.5	?	18.7%	6.0%	?
CCOc1ccc(NC(=O)c2ccc3c(c2)C(=O)N(Cc2ccncc2)C3=O)cc1	-1.0%	-3.8	-19.1%	-12.0%	-7.9%	?
COc1cccc(Nc2ncnc3ccc(Br)cc23)c1	.	14.3	20.6µM*	.	.	?
O=C(O)COc1ccc(/C=N/NC(=O)c2ccc(-c3csc(Nc4ccc(Cl)cc4)n3)cc2)cc1	?	16.6	7.3%	9.2µM*	-11.4%	7.1%
Cc1cc(C)cc(NC(=O)C[n+]2ccccc2)c1	-0.4%	3.1	-22.4%	-16.4%	2.4%	-11.0%
O=C(O)CCCn1cc(NC(=O)c2cc(F)c(F)cc2Cl)cn1	4.1%	-24.1	23.1µM*	?	4.5%	?
O=c1[nH]c2c(c(=O)[nH]1)OCN(Cc1ccccc1)C2	.	19.3	-0.4%	-0.5%	0.8%	-2.7%
O=c1[nH]c(CSc2nc3ccccc3[nH]2)nc2c1cnn2-c1ccccc1	8.7%	-66.7*	20.6µM*	?	5.8%	25.9µM*

Compound activity (PubChem BioAssay)
